Where “and” joins values, the source holds several entries; their conditions need not be identical. Equal values may be shown once. Out of some 5,500 compounds screened, about 2,000 (36%) were called active. Inconclusive results (about 18%) are left out. Rule as the data show it: active = normalized growth mostly below about 0.91 (no sharp cut-off); inconclusive = no clear call, values can overlap the other calls; inactive = mostly above about 0.92. The list shows a part of the results.
Experiment: chemical genetic growth profiling, strain panel (AID 1159580);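 also: tested at 20 µM; growth read once vehicle control cultures reached saturation at 30 °C; 1 = growth at the plate median or of vehicle wells; lower values mean less growth of the strain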
Details: S. cerevisiae deletion strains, growth OD

Measured: normalized growth

CC(CN(C)C)CN1c2ccccc2Sc2ccccc21 (configuration not stated)
inactive: locus YAL013W, strain DEP1, active compounds read low 0.993 | locus YAL021C, strain ccr4, active compounds read low 0.99 | locus YAL026C, strain drs2, active compounds read low 0.951 | locus YAL030W, strain snc1, active compounds read low 1.02 | locus YBL061C, strain skt5, active compounds read low 1.02 | locus YBR009C, strain hhf1, active compounds read low 1.02 | locus YBR023C, strain chs3, active compounds read low 1.02 | locus YBR171W, strain sec66, active compounds read low 1.04 | locus YBR229C, strain ROT2, active compounds read low 0.992 | locus YBR231C, strain swc5, active compounds read low 1.03 | locus YBR279W, strain paf1, active compounds read low 1.02 | locus YCL011C, strain gbp2, active compounds read low 1.02 | locus YCL016C, strain dcc1, active compounds read low 1.01 | locus YCL029C, strain bik1, active compounds read low 0.989 | locus YCL061C, strain MRC1, active compounds read low 1.02 | locus YCL069W, strain vba3, active compounds read low 1.02 | locus YCR088W, strain abp1, active compounds read low 1.02 | locus YDL005C, strain med2, active compounds read low 1.02 | locus YDL035C, strain GPR1, active compounds read low 0.985 | locus YDL040C, strain nat1, active compounds read low 1.01 | locus YDL074C, strain BRE1, active compounds read low 0.933 | locus YDL101C, strain DUN1, active compounds read low 0.985 | locus YDL134C, strain PPH21, active compounds read low 0.979 | locus YDL185W, strain tfp1, active compounds read low 0.974 | locus YDL192W, strain arf1, active compounds read low 0.998 | locus YDR001C, strain nth1, active compounds read low 1.01 | locus YDR069C, strain doa4, active compounds read low 1.01 | locus YDR101C, strain arx1, active compounds read low 0.988 | locus YDR150W, strain NUM1, active compounds read low 1.01 | locus YDR159W, strain sac3, active compounds read low 1.03 | locus YDR162C, strain NBP2, active compounds read low 0.991 | locus YDR195W, strain ref2 1.13 | locus YDR297W, strain sur2, active compounds read low 1.01 | locus YDR318W, strain mcm21, active compounds read low 0.974 | locus YDR334W, strain swr1, active compounds read low 1.02 | locus YDR335W, strain msn5, active compounds read low 1.02 | locus YDR388W, active compounds read low 0.966 | locus YDR392W, strain spt3, active compounds read low 1.07 | locus YDR502C, strain sam2, active compounds read low 0.99 | locus YEL003W, strain gim4, active compounds read low 0.988 | locus YEL037C, strain rad23, active compounds read low 1.01 | locus YEL061C, strain CIN8 (second series), active compounds read low 1.02 | locus YEL061C, strain CIN8, active compounds read low 0.994 | locus YER015W, strain faa2, active compounds read low 1.03 | locus YER016W, strain bim1, active compounds read low 1.02 | locus YER110C, active compounds read low 0.999 | locus YER111C, strain swi4, active compounds read low 1.03 | locus YER155C, strain BEM2 (second series), active compounds read low 1.04 | locus YER155C, strain BEM2, active compounds read low 0.99 | locus YER167W, strain BCK2, active compounds read low 0.997 | locus YFR010W, strain ubp6, active compounds read low 0.985 | locus YGL078C, strain dbp3, active compounds read low 0.986 | locus YGL086W, strain mad1, active compounds read low 0.991 | locus YGL167C, strain pmr1, active compounds read low 1.03 | locus YGL173C, strain kem1, active compounds read low 1.03 | locus YGL227W, strain vid30, active compounds read low 1.02 | locus YGL240W, strain doc1, active compounds read low 1.03 | locus YGL248W, strain PDE1, active compounds read low 0.995 | locus YGL253W, strain hxk2, active compounds read low 1.02 | locus YGR078C, strain PAC10, active compounds read low 0.958 | locus YGR135W, strain pre9, active compounds read low 0.944 | locus YGR229C, strain SMI1, active compounds read low 0.911 | locus YGR252W, strain gcn5, active compounds read low 0.917 | locus YHR013C, strain ard1, active compounds read low 1.04 | locus YHR027C, strain rpn1, active compounds read low 1.05 | locus YHR030C, strain SLT2, active compounds read low 0.983 and 1 | locus YHR079C, strain IRE1 (second series), active compounds read low 0.985 | locus YHR079C, strain IRE1, active compounds read low 0.993 | locus YHR094C, strain hxt1, active compounds read low 0.993 | locus YHR129C, strain ARP1, active compounds read low 0.989 | locus YHR142W, strain chs7, active compounds read low 1.01 | locus YHR200W, strain rpn10, active compounds read low 0.988 | locus YIL066C, strain RNR3, active compounds read low 0.972 | locus YIL073C, strain SPO22, active compounds read low 0.991 | locus YIL125W, strain kgd1, active compounds read low 0.996 | locus YIR030C, strain dcg1, active compounds read low 0.989 | locus YJL092W, strain hpr5, active compounds read low 1.01 | locus YJL095W, strain BCK1 (second series), active compounds read low 1.01 | locus YJL095W, strain BCK1, active compounds read low 0.861 and 1 | locus YJL115W, strain asf1, active compounds read low 1.01 | locus YJL129C, strain trk1, active compounds read low 1.11 | locus YJL134W, strain LCB3, active compounds read low 0.992 | locus YJL154C, strain vps35, active compounds read low 1.02 | locus YJL164C, strain tpk1, active compounds read low 1.02 | locus YJL166W, strain qcr8, active compounds read low 1.02 | locus YJL168C, strain set2, active compounds read low 0.993 | locus YJL187C, strain SWE1 (second series), active compounds read low 0.957 | locus YJL187C, strain SWE1, active compounds read low 1.01 | locus YJR043C, strain POL32, active compounds read low 1.02 | locus YJR066W, strain TOR1, active compounds read low 0.937
active: locus YBR021W, strain FUR4, active compounds read low 0.818 | locus YDR137W, strain rgp1, active compounds read low 1.22 [resistant]
